In publication doi:10.1101/2024.03.05.583629:

Biological target: pT7_6His-AlfaTag-HOXD13 (human, UniProt P35453 263-343)
Assay: PADIT-seq
Settings: dsDNA, one strand shown

Sequence of pT7_6His-AlfaTag-HOXD13 (P35453 263-343): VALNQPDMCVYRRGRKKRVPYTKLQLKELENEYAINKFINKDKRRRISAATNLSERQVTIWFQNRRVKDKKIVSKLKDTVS

First: CTCGAGGATATCAAGATCTGGCCTCGGCGTTTTACGGGGAACCTCTAGCTAGCCGACTCACTATAGGGATAATCGCCCTGAGCAAAGACC
Second: CTCGAGGATATCAAGATCTGGCCTCGGCGCGGGGGCGGGAACCTCTAGCTAGCCGACTCACTATAGGGATAATCGCCCTGAGCAAAGACC
The binding signal of the first is higher: 3.16 ± 0.0771 log2FC for the first, -0.903 ± 0.133 log2FC for the second.

Going from “CTCGAGGATATCAAGATCTGGCCTCGGCCTTTTAAGGGGAACCTCTAGCTAGCCGACTCACTATAGGGATAATCGCCCTGAGCAAAGACC” to “CTCGAGGATATCAAGATCTGGCCTCGGCTCGGTAAAAGGAACCTCTAGCTAGCCGACTCACTATAGGGATAATCGCCCTGAGCAAAGACC”, the binding signal falls from 1.67 ± 0.0786 log2FC to 0.426 ± 0.0878 log2FC.

“CTCGAGGATATCAAGATCTGGCCTCGGCCATCCACGCGGAACCTCTAGCTAGCCGACTCACTATAGGGATAATCGCCCTGAGCAAAGACC” and “CTCGAGGATATCAAGATCTGGCCTCGGCGCGTGGACAGGAACCTCTAGCTAGCCGACTCACTATAGGGATAATCGCCCTGAGCAAAGACC” are within error of each other in binding signal: -1.04 ± 0.111 log2FC for the first, -1.05 ± 0.134 log2FC for the second.

First: CTCGAGGATATCAAGATCTGGCCTCGGCTATTGGGCGGGAACCTCTAGCTAGCCGACTCACTATAGGGATAATCGCCCTGAGCAAAGACC
Second: CTCGAGGATATCAAGATCTGGCCTCGGCATTTTACAGGGAACCTCTAGCTAGCCGACTCACTATAGGGATAATCGCCCTGAGCAAAGACC
The binding signal of the first is lower: -0.163 ± 0.106 log2FC for the first, 3.08 ± 0.0772 log2FC for the second.

Compared with “CTCGAGGATATCAAGATCTGGCCTCGGCGTTTTAGTGGGAACCTCTAGCTAGCCGACTCACTATAGGGATAATCGCCCTGAGCAAAGACC”, “CTCGAGGATATCAAGATCTGGCCTCGGCCGCGCCCGCGGAACCTCTAGCTAGCCGACTCACTATAGGGATAATCGCCCTGAGCAAAGACC” is lower in binding signal: 1.76 ± 0.0845 log2FC for the first, -1.09 ± 0.134 log2FC for the second.

First: CTCGAGGATATCAAGATCTGGCCTCGGCAGATTAAAAGGAACCTCTAGCTAGCCGACTCACTATAGGGATAATCGCCCTGAGCAAAGACC
Second: CTCGAGGATATCAAGATCTGGCCTCGGCATCTTAAAAGGAACCTCTAGCTAGCCGACTCACTATAGGGATAATCGCCCTGAGCAAAGACC
The binding signal of the first is lower: 1.14 ± 0.0686 log2FC for the first, 1.62 ± 0.0869 log2FC for the second.

First: CTCGAGGATATCAAGATCTGGCCTCGGCATATGGGCGGGAACCTCTAGCTAGCCGACTCACTATAGGGATAATCGCCCTGAGCAAAGACC
Second: CTCGAGGATATCAAGATCTGGCCTCGGCTTTTTAGTGGGAACCTCTAGCTAGCCGACTCACTATAGGGATAATCGCCCTGAGCAAAGACC
The binding signal of the first is lower: -0.745 ± 0.103 log2FC for the first, 1.59 ± 0.0858 log2FC for the second.

Compared with “CTCGAGGATATCAAGATCTGGCCTCGGCTTGTGGGCGGGAACCTCTAGCTAGCCGACTCACTATAGGGATAATCGCCCTGAGCAAAGACC”, “CTCGAGGATATCAAGATCTGGCCTCGGCGAGTGGGCGGGAACCTCTAGCTAGCCGACTCACTATAGGGATAATCGCCCTGAGCAAAGACC” is higher in binding signal: -0.943 ± 0.108 log2FC for the first, -0.602 ± 0.0984 log2FC for the second.

Going from “CTCGAGGATATCAAGATCTGGCCTCGGCTCATGGGCGGGAACCTCTAGCTAGCCGACTCACTATAGGGATAATCGCCCTGAGCAAAGACC” to “CTCGAGGATATCAAGATCTGGCCTCGGCTTTTTAGGCGGAACCTCTAGCTAGCCGACTCACTATAGGGATAATCGCCCTGAGCAAAGACC”, the binding signal rises from -1.04 ± 0.124 log2FC to 0.0492 ± 0.119 log2FC.

Compared with “CTCGAGGATATCAAGATCTGGCCTCGGCACCATAAAAGGAACCTCTAGCTAGCCGACTCACTATAGGGATAATCGCCCTGAGCAAAGACC”, “CTCGAGGATATCAAGATCTGGCCTCGGCTTTTTACCAGGAACCTCTAGCTAGCCGACTCACTATAGGGATAATCGCCCTGAGCAAAGACC” is lower in binding signal: 2.69 ± 0.0753 log2FC for the first, 0.621 ± 0.101 log2FC for the second.

Compared with “CTCGAGGATATCAAGATCTGGCCTCGGCGGGTTAAAAGGAACCTCTAGCTAGCCGACTCACTATAGGGATAATCGCCCTGAGCAAAGACC”, “CTCGAGGATATCAAGATCTGGCCTCGGCCGCCCAATGGGAACCTCTAGCTAGCCGACTCACTATAGGGATAATCGCCCTGAGCAAAGACC” is lower in binding signal: 0.632 ± 0.0825 log2FC for the first, -0.785 ± 0.113 log2FC for the second.

First: CTCGAGGATATCAAGATCTGGCCTCGGCGTTTTAACGGGAACCTCTAGCTAGCCGACTCACTATAGGGATAATCGCCCTGAGCAAAGACC
Second: CTCGAGGATATCAAGATCTGGCCTCGGCCGCCCACTAGGAACCTCTAGCTAGCCGACTCACTATAGGGATAATCGCCCTGAGCAAAGACC
The binding signal of the first is higher: 1.81 ± 0.0879 log2FC for the first, -0.944 ± 0.114 log2FC for the second.

Compared with “CTCGAGGATATCAAGATCTGGCCTCGGCCGCGACCGCGGAACCTCTAGCTAGCCGACTCACTATAGGGATAATCGCCCTGAGCAAAGACC”, “CTCGAGGATATCAAGATCTGGCCTCGGCTTTTTAGAAGGAACCTCTAGCTAGCCGACTCACTATAGGGATAATCGCCCTGAGCAAAGACC” is higher in binding signal: -0.85 ± 0.123 log2FC for the first, 0.559 ± 0.108 log2FC for the second.
